Screening results: PubChem BioAssay, The Scripps Research Institute Molecular Screening Center
Most compounds without a hit are left out; they make up all but 3.5% or so of the library.
FBW7 activator: human FBW7 E3 ligase activation, primary screen; Q969H0; AlphaScreen FBW7–phospho-cyclin E peptide binding, activator screen; AID 1259310; 0.13% of 650,000 active; normalized activity (activation), % at 26.1 µM; in the data active means normalized activity above about 1.9%;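 further: purified mutant Fbw7 with reduced substrate affinity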
TEAD-YAP block: TEAD-YAP interaction inhibition. HEK-TIYL cells, TEAD-Gal4/YAP UAS-luciferase luminescence. inhibition, % at 9.12 µM. 1.4% of 640,000 active; in the data active means inhibition above about 32%
MITF inh: inhibitors of human MITF | 0.91% of 650,000 active | inhibition, % at 2.6 µM | O75030 | AlphaScreen MITF homodimerization, bead proximity signal; in the data active means inhibition above about 50%
GPR151 ag: activators of human GPR151. Q8TDV0. PathHunter beta-arrestin GPR151 cells, luminescence. activation, % at 11.2 µM. 1% of 650,000 active; in the data active means activation above about 4.9%
Target sequence (Q8TDV0 whole entry, looked up): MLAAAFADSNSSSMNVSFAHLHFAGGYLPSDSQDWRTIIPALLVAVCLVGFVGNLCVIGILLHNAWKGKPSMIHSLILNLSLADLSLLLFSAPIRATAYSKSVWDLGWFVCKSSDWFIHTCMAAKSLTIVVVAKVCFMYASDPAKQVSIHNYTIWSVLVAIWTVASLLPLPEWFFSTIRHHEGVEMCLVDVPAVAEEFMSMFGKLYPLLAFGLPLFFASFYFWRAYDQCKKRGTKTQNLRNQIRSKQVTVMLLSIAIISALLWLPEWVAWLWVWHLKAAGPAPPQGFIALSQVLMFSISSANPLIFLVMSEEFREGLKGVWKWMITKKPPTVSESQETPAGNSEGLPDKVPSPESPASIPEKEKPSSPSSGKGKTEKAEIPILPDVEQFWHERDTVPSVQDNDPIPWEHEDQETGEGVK
A number is an active result; . = inactive.

SMILES	FBW7 activator	TEAD-YAP block	MITF inh	GPR151 ag
COc1cc(C2C=C(c3ccc(C)cc3)Nc3ncnn32)cc(OC)c1OC (stereo not drawn)	.	62	.	.
C[C@H]1C(=O)N2CCN(CCc3ccccc3)C[C@@H]2C(=O)N1C	.	.	.	.
c1cc(-n2cnc3c(Nc4ccc5c(c4)OCO5)nc(N4CCN(Cc5ccc6c(c5)OCO6)CC4)nc32)cs1	.	.	.	.
COc1ccc(C(=O)N/N=C/c2cc(Cl)cc(Br)c2O)cc1	.	33	.	.
CC1=CC2=NC(=O)/C(=C\c3cc(C)n(-c4cccc(C)c4)c3C)C(=N)N2O1	.	50	.	.
Cc1ccc([N+](=O)[O-])c(OCCN2CCNCC2)c1	.	.	.	.
Cc1cc(-c2cn[nH]c2C2CCCN(C(=O)C(C)C)C2)on1 (stereo not drawn)	.	.	.	.
CC(C)c1ccc(NS(=O)(=O)c2cccc3cnccc23)cc1	.	56	.	.
CCc1cc2c(cc3c(=O)n(CCCC(=O)O)ncn32)s1	.	35	.	.
CC(C)c1ccc(-c2csc(NC(=O)c3ccnn3C)n2)cc1	.	57	.	.
O=C(Nc1nnc(-c2ccccc2)o1)c1ccc([N+](=O)[O-])s1	.	.	.	.
CN(C)/C=C/C=C/C(=O)c1ccccc1N(C)C	.	.	.	.
CC(C)(C)NC(=O)CSc1nnc(-c2ccc(Cl)cc2Cl)o1	.	.	.	.
COc1ccc(OCCn2cc(C(=S)N3CCOCC3)c3ccccc32)cc1	.	32	.	.
CC(=O)N(C1=C(N2CCOCC2)C(=O)c2ccccc2C1=O)c1ccc(F)c(F)c1	.	32	.	.
COc1ccc(CN(CC2CCCO2)C(=O)c2cc3ccccc3oc2=O)cc1OC (stereo not drawn)	.	.	.	.
COc1ccccc1NC(=O)Cc1nn(C)c(=O)c2ccccc12	.	36	.	.
CCOC(=O)c1sc(NC(=O)C[n+]2c(N)sc3ccccc32)c(C(=O)OCC)c1C	.	.	.	.
Cc1ccc2ncnc(NC3CCCCC3)c2c1	.	37	.	.
c1ccc(-c2cnc(SCCN3CCOCC3)n2CC2CCCO2)cc1 (stereo not drawn)	.	.	57	.
CCN(CC)c1nc2cc(OC)ccc2cc1C#N	2.3	.	.	.
O=C1O[C@@H]2C[C@H]3C[C@@H]2[C@@H]1[C@H]3C(=O)N1CCc2ccccc21	.	.	.	.
CNC(=O)c1cc(F)ccc1Nc1cc(Nc2ccc(NC(C)=O)cc2)ncc1C(F)(F)F	.	38	.	.
Cc1ccc(NS(=O)(=O)c2cn(C)c(=O)n(C)c2=O)cc1C	.	.	.	.
COC(=O)C1=C(N)OC2=C(C(=O)CC(c3ccccc3)C2)C1c1cccnc1 (stereo not drawn)	.	.	.	.
SMILES	FBW7 activator	TEAD-YAP block	MITF inh	GPR151 ag
Oc1c(C(Nc2nccs2)c2ccc(F)cc2)ccc2cccnc12 (stereo not drawn)	.	43	.	.
CC(=O)N1CCN(CC(=O)Nc2ccc3c(c2)OC(F)(F)O3)CC1	.	.	.	.
CCOC(=O)c1sc(NC(=O)c2ccco2)c(SC#N)c1C	.	34.4	.	.
COc1ccccc1CCC(=O)Nc1cnn(CC(=O)N2CCC[C@H]2CO)c1	.	.	.	.
Cc1cc(C)c(S(=O)(=O)Nc2ccc3c(c2)CCCN3C(=O)C(C)C)cc1C	2.0	.	.	.
COc1ccc(CCNC(=O)CN2CCC(c3nnc(C(C)C)o3)CC2)cc1OC	.	.	.	.
N/C(=N\N=C\c1ccc(O)c(O)c1)SC1CC(=O)N(c2ccc(C(=O)O)cc2)C1=O (stereo not drawn)	.	.	81.8	.
CCCCOc1ccc(CSCCN)cc1	.	46	.	.
COc1ccc(CN2CCCC(CO)(Cc3ccccc3)C2)c(F)c1 (stereo not drawn)	.	.	.	.
O=C(CN1C(=O)C2C3C=CC(C3)C2C1=O)Nc1c2ccccc2nc2ccccc12 (stereo not drawn)	.	72	.	.
Cc1ccc(C(=O)COC(=O)c2ccccc2[N+](=O)[O-])cc1	.	90.3	.	.
C=CCn1c(-c2ccc(Cl)cc2)cnc1SCC(=O)Nc1sccc1C(N)=O	.	34	.	.
Cc1cc(=O)n2c(C(=O)Nc3ccccc3)c(C(=O)Nc3ccccc3)sc2n1	.	.	.	.
Cc1sc(NC(=O)c2ccccc2Cl)c(C#N)c1C	2.6	.	.	.
COc1ccc(Cl)cc1C(=O)Nc1nc2ccc(S(C)(=O)=O)cc2s1	.	.	.	.
